Key:
[1] = molecular target: Mitogen-activated protein kinase 3 (Homo sapiens) (UniProt P27361); conditions: at 1 µM;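 note: values are mean percent inhibition of MAPK3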
[2] = molecular target: SRSF protein kinase 3 (Homo sapiens) (UniProt Q9UPE1); conditions: at 0.1 µM
[3] = molecular target: SRSF protein kinase 3 (Homo sapiens) (UniProt Q9UPE1); conditions: at 1 µM
[4] = molecular target: Mitogen-activated protein kinase 14 (Homo sapiens) (UniProt Q16539); conditions: at 0.1 µM
[5] = molecular target: Mitogen-activated protein kinase 14 (Homo sapiens) (UniProt Q16539); conditions: at 1 µM
[6] = molecular target: Mitogen-activated protein kinase 11 (Homo sapiens) (UniProt Q15759); conditions: at 0.1 µM
Mitogen-activated protein kinase 11 (Homo sapiens), sequence (Q15759 whole entry): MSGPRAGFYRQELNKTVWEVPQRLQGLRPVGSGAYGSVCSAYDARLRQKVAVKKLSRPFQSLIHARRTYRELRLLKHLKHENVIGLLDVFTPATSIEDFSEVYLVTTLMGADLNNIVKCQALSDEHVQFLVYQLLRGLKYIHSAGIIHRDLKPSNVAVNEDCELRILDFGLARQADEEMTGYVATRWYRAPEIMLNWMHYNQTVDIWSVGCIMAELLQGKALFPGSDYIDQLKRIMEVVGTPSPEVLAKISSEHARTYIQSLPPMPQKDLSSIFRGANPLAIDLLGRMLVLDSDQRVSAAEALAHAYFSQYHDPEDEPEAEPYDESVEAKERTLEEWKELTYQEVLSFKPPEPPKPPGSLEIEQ

[7] = molecular target: Mitogen-activated protein kinase 11 (Homo sapiens) (UniProt Q15759); conditions: at 1 µM
[8] = molecular target: T1, Mitogen-activated protein kinase 13 (Homo sapiens) (UniProt O15264); conditions: at 0.1 µM
T1 sequence (whole entry): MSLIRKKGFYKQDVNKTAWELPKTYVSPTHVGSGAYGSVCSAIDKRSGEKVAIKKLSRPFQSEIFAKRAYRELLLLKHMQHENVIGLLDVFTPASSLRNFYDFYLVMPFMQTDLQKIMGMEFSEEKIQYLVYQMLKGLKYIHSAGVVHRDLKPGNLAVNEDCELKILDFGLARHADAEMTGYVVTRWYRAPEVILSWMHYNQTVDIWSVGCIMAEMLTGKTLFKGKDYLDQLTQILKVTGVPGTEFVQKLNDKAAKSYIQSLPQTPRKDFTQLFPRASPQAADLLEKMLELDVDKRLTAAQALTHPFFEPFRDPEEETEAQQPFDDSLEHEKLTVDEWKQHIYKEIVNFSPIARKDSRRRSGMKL

[9] = molecular target: T1, Mitogen-activated protein kinase 13 (Homo sapiens); conditions: at 1 µM
[10] = molecular target: T2, Mitogen-activated protein kinase 12 (Homo sapiens) (UniProt P53778); conditions: at 0.1 µM
T2 sequence (whole entry): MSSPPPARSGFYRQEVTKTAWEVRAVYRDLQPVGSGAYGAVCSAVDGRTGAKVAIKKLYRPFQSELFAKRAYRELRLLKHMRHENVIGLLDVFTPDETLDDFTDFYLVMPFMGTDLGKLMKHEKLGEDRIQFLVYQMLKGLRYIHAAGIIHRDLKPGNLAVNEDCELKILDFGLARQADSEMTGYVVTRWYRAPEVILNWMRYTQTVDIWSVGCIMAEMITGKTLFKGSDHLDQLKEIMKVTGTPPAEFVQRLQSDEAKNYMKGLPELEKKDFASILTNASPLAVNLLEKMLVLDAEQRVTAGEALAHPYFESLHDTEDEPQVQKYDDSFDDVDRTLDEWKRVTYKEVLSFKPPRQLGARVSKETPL

[11] = molecular target: T2, Mitogen-activated protein kinase 12 (Homo sapiens); conditions: at 1 µM
[12] = molecular target: SRSF protein kinase 1 (Homo sapiens) (UniProt Q96SB4); conditions: at 0.1 µM
SRSF protein kinase 1 (Homo sapiens), sequence (Q96SB4 whole entry, canonical isoform): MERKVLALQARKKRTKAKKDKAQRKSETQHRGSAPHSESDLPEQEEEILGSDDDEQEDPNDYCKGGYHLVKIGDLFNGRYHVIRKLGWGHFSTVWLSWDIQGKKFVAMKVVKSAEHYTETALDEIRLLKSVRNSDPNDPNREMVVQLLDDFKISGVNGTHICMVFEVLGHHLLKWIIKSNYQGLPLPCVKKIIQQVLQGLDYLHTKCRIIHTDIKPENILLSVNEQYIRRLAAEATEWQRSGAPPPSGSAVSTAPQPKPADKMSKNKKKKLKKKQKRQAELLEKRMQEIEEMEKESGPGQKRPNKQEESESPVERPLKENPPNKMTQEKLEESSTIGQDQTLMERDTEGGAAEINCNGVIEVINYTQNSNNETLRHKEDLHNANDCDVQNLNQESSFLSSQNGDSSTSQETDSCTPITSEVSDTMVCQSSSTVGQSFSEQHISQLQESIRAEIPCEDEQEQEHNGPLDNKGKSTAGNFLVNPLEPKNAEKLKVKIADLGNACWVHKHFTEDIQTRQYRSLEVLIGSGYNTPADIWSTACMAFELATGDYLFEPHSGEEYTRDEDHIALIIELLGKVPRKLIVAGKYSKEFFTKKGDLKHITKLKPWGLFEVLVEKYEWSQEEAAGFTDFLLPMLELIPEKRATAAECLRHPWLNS

[13] = molecular target: SRSF protein kinase 1 (Homo sapiens) (UniProt Q96SB4); conditions: at 1 µM
[14] = molecular target: Phosphatidylinositol 4,5-bisphosphate 3-kinase catalytic subunit alpha isoform (Homo sapiens) (UniProt P42336); conditions: at 0.1 µM
Phosphatidylinositol 4,5-bisphosphate 3-kinase catalytic subunit alpha isoform (Homo sapiens), sequence (P42336 whole entry, canonical isoform): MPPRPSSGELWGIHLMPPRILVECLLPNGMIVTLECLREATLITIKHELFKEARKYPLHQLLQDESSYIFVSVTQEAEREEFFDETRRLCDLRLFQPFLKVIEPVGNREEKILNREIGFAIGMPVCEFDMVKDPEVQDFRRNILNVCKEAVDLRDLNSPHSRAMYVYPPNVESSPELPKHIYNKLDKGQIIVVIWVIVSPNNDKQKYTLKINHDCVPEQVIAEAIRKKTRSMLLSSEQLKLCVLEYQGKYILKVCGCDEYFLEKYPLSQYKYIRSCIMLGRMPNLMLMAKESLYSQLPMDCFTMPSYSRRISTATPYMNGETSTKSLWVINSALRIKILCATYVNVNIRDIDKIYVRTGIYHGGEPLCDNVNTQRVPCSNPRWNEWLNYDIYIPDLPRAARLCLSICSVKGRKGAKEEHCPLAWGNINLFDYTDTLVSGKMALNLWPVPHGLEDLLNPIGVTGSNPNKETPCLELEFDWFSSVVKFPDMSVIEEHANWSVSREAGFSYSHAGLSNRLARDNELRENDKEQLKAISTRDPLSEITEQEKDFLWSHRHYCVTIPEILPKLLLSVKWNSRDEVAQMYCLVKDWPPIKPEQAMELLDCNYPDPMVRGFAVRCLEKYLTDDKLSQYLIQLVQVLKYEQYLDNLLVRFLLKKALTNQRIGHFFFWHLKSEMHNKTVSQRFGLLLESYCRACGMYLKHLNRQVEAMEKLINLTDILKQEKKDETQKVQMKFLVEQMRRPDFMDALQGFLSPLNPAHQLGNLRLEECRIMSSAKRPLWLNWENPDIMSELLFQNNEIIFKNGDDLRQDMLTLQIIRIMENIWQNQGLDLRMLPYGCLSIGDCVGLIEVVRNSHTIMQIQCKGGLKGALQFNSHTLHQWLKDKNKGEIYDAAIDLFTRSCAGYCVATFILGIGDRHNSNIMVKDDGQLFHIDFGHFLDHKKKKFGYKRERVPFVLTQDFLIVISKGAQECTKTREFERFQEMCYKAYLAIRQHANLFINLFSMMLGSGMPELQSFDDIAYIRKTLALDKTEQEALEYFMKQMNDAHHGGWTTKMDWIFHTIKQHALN

[15] = molecular target: Phosphatidylinositol 4,5-bisphosphate 3-kinase catalytic subunit alpha isoform (Homo sapiens) (UniProt P42336); conditions: at 1 µM
[16] = molecular target: T3, Phosphatidylinositol 4,5-bisphosphate 3-kinase catalytic subunit delta isoform (Homo sapiens) (UniProt O00329); conditions: at 0.1 µM
T3 sequence (whole entry): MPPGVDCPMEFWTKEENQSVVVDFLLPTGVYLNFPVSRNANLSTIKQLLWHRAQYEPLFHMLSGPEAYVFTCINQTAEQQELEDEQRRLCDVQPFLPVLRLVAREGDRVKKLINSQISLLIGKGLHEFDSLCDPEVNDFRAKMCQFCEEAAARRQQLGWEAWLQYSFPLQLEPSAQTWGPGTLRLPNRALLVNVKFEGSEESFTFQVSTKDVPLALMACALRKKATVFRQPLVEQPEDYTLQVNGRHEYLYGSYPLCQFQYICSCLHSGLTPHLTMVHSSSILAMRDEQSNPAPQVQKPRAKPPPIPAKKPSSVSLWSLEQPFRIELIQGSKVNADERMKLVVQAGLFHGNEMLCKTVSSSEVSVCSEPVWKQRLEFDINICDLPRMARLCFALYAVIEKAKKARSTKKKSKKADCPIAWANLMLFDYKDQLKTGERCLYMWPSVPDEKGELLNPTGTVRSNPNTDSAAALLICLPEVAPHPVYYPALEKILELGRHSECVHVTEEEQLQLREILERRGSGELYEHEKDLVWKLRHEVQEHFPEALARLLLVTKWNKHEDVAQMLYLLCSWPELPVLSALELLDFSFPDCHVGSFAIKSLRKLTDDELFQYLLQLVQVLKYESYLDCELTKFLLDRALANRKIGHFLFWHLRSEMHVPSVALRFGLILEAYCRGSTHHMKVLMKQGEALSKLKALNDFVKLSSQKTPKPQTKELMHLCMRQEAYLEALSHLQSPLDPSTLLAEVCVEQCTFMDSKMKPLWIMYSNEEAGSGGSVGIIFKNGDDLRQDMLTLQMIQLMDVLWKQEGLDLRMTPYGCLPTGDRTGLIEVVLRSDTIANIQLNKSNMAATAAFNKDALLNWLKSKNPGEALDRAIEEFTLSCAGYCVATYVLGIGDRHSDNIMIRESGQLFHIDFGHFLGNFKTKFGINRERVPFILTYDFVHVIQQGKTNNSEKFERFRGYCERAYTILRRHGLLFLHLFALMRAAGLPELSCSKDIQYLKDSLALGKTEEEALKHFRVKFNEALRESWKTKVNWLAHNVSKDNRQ

[17] = molecular target: T3, Phosphatidylinositol 4,5-bisphosphate 3-kinase catalytic subunit delta isoform (Homo sapiens); conditions: at 1 µM
[18] = molecular target: Phosphatidylinositol 4-kinase beta (Homo sapiens) (UniProt Q9UBF8); conditions: at 0.1 µM
Phosphatidylinositol 4-kinase beta (Homo sapiens), sequence (Q9UBF8 2-816 limits assumed): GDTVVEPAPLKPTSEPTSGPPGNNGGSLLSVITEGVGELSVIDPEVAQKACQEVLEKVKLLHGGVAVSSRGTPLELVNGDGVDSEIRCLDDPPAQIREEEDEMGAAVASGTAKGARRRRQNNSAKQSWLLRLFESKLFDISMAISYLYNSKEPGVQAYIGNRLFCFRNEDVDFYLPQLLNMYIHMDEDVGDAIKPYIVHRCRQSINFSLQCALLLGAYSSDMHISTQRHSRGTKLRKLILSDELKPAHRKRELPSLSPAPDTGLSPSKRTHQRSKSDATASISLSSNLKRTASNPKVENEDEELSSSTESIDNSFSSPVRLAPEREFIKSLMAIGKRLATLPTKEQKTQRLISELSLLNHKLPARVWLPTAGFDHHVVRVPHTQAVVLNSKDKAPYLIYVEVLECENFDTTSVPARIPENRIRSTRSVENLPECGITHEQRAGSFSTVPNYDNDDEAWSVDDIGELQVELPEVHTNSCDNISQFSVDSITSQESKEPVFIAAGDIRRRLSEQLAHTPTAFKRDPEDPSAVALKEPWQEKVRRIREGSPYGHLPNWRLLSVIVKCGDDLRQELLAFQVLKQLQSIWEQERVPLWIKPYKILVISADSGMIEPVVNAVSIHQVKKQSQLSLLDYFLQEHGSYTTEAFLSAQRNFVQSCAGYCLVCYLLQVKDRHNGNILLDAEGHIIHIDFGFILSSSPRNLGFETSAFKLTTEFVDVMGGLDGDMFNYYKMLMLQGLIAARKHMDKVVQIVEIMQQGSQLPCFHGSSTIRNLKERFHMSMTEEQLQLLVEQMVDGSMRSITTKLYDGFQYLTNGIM

[19] = molecular target: Phosphatidylinositol 4-kinase beta (Homo sapiens) (UniProt Q9UBF8); conditions: at 1 µM
[20] = molecular target: Sphingosine kinase 1 (Homo sapiens) (UniProt Q9NYA1); conditions: at 0.1 µM;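 note: mean percent inhibition of SPHK1 activity, measured within the GSK PKIS screening panel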
Sphingosine kinase 1 (Homo sapiens), sequence (Q9NYA1 whole entry): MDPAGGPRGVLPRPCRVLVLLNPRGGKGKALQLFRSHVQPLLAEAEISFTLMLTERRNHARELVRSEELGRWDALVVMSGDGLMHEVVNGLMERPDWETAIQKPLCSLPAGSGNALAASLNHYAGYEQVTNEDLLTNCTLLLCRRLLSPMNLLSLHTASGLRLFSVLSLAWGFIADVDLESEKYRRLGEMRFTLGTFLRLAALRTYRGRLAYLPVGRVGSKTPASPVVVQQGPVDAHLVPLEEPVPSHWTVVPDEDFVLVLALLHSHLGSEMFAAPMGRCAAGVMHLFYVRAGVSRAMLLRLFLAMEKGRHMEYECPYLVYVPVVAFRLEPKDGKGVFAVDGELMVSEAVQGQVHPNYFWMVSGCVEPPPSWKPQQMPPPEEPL

Mitogen-activated protein kinase 3 (Homo sapiens), sequence (P27361 whole entry): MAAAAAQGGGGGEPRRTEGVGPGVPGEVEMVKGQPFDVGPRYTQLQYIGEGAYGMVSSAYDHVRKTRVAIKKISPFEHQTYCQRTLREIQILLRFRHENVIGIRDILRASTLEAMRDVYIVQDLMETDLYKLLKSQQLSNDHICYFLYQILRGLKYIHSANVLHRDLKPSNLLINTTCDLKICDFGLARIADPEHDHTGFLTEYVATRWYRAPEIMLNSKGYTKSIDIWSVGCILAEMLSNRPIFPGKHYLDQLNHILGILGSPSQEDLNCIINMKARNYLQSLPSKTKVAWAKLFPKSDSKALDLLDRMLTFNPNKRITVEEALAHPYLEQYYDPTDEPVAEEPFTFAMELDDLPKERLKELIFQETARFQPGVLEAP
Mitogen-activated protein kinase 14 (Homo sapiens), sequence (Q16539 whole entry): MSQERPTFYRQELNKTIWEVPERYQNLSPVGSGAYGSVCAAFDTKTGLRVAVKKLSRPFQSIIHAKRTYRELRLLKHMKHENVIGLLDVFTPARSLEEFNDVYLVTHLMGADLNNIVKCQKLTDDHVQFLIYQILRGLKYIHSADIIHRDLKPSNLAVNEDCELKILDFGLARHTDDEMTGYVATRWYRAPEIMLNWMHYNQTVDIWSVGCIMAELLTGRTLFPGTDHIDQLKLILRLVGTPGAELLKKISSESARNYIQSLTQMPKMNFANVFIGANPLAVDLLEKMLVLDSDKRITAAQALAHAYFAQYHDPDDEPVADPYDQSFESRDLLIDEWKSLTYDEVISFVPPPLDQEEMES
SRSF protein kinase 3 (Homo sapiens), sequence (Q9UPE1 whole entry): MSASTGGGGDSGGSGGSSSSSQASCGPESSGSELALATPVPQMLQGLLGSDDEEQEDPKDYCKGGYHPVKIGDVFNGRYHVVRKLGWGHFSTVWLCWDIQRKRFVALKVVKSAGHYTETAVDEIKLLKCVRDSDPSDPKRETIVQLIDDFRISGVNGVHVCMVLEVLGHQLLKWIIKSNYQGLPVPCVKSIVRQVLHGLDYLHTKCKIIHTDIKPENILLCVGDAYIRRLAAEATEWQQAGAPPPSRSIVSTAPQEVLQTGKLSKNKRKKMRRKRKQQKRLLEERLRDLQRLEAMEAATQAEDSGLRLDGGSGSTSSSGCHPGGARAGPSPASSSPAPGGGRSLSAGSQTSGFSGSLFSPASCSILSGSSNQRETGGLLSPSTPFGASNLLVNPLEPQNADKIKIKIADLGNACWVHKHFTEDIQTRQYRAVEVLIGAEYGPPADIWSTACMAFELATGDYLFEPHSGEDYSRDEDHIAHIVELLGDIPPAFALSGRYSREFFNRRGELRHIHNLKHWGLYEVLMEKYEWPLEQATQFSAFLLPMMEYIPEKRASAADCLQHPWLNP

Row | SMILES | inhibition [1] [%] | inhibition [2] [%] | inhibition [3] [%] | inhibition [4] [%] | inhibition [5] [%] | inhibition [6] [%] | inhibition [7] [%] | inhibition [8] [%] | inhibition [9] [%] | inhibition [10] [%] | inhibition [11] [%] | inhibition [12] [%] | inhibition [13] [%] | inhibition [14] [%] | inhibition [15] [%] | inhibition [16] [%] | inhibition [17] [%] | inhibition [18] [%] | inhibition [19] [%] | inhibition [20] [%]
1 | COc1ccc2cc(-c3c(-c4ccncc4)nc(-c4ccc([S+](C)[O-])cc4C)n3C)ccc2c1 (configuration not stated) | 0.97 | -0.41 | 0.96 | 8.81 | 8.45 | -1.91 | 9.09 | 0.73 | -0.19 | -2.44 | -0.09 | -0.31 | -0.89 | -2.02 | -0.83 | -2.38 | -1.78 | 2.91 | -0.88 | -0.09
2 | COc1cccc(-n2cnc3c(N/N=C/c4ccncc4)ncnc32)c1 | 2.27 | -0.93 | 0.28 | 2.63 | -0.98 | 1.35 | 0.89 | -0.64 | -2.04 | -1.4 | -1.27 | 1.41 | 4.2 | -0.19 | -3.79 | -1.29 | -2.3 | 5.84 | -1.85 | -0.37
3 | CNC(=O)c1cncc(/C=C/c2c(C)cccc2C)c1 | 3.65 | -0.82 | 2.87 | 1.86 | 7.55 | 0.94 | 2.24 | -0.85 | -0.13 | -0.99 | -0.37 | 0.32 | 0.21 | -1.85 | -3.99 | -1.64 | -1.98 | 3.95 | 0.59 | 0.03
4 | O=C(Nc1n[nH]c2nc(-c3ccco3)ccc12)C1CC1 | 1.35 | 0.39 | 4.26 | 1.96 | 5.5 | 1.81 | 1.59 | 1.26 | 1.37 | 5.77 | 0.97 | -1.07 | -1.33 | -1.36 | 0.99 | -0.99 | 1.03 | 3.38 | 1.68 | -0.31
5 | N#Cc1ccc(Oc2nccc(-c3c(-c4ccc(F)cc4)ncn3C3CCNCC3)n2)cc1 | 6.42 | -1.55 | -0.03 |  |  |  |  |  |  |  |  | -3.52 | -3.38 | 5.16 | 19.6 | 2.8 | 17.6 | 1.26 | 1.85 | 0.59
6 | NS(=O)(=O)c1ccc(N/N=C2\C(=O)Nc3ccc(C(=O)NCCCn4ccnc4)cc32)cc1 | 15.9 | -1.4 | 0.48 | 1.52 | 7.84 | 5.07 | 9.47 | 1.23 | 6.17 | 2.29 | 2.75 | -0.49 | 2.62 | 3.67 | 4.54 | 0.52 | 2.39 |  | -5.49 | 14.8
7 | C[C@@H](Oc1cc(-n2cnc3ccc(OCC4CCN(C)CC4)cc32)sc1C(N)=O)c1ccccc1Cl | 7.74 | 0.89 | 0.11 | 5.8 | 6.58 | 3.71 | 5.93 | 5.74 | 6.23 | 3.48 | 6.25 | -2.59 | -1.67 | 8.19 | 27.3 | 15.6 | 74.6 | -6.34 |  | 1.45
8 | NC(=O)c1ccc(Oc2nccc(-c3c(-c4ccc(F)cc4)ncn3C3CCNCC3)n2)cc1 | 5.38 | 1.1 | -0.11 |  |  |  |  |  |  |  |  | -2.65 | -1.89 | 6.13 | 8.85 | 0.53 | 5.87 | 2.26 | 2.71 | 2.48
9 | Cc1nnc(-c2ccc(C)c(-c3ccc(C(=O)NCc4ccc(Cl)cc4)cc3)c2)o1 | 3.65 | -1.7 | -0.7 | 9.97 | 54.2 | 6.73 | 27.7 | 1.96 | 3.99 | 1.42 | 3.42 | -1.29 | -1.82 | 3.66 | 2.48 | 2.02 | 3.9 |  | -0.13 | 0.23
10 | Fc1ccc(-c2nc3n(c2-c2ccncc2)CCS3)cc1 | 4.33 | -1.07 | -0.89 | 19.8 | 67.4 | 8.81 | 13.1 | 1.46 | 5.36 | 1.62 | 3.41 | -1.99 | -4.38 | 3.77 | 4.45 | 3.17 | 4.9 | -3.93 | 0.29 | -3.68
11 | NCc1ccc(-n2c(-c3nonc3N)nc3cnccc32)cc1 | 5.64 | -0.85 | -1.47 | 4.72 | 10 | 5.07 | 11 | 2.2 | 7.37 | 3.52 | 3.74 | -2.56 | -1.45 | 4.81 | 4.8 | 3.69 | 6.07 |  | 5.38 | 1.89
12 | CCc1ccc(Oc2nccc(-c3c(-c4ccc(F)cc4)ncn3C3CCNCC3)n2)cc1 | 8.24 | 3.09 | 0.07 |  |  |  |  |  |  |  |  | -2.85 | -3.81 | 3.74 | 3.81 | 1.87 | 6.26 | 3.17 | 2.82 | 1.33
13 | C/C(Nc1ccc(S(N)(=O)=O)cc1)=C1/C(=O)Nc2ccccc21 | 0.88 | -1.51 | -1.15 | 2.61 | 3.43 | 1.67 | 7.87 | -0.85 | -1.14 | -1.08 | -1.66 | 2.04 | 1.41 | 0.42 | 1.42 | 2.42 | 3.52 | -1.12 | -0.13 | -1.38
